Screens (PubChem BioAssay)
Shown are actives, neighbours in structure and some others; about 21% of the full set was active somewhere.
NS1 inh – qHTS Assay for Inhibitors of Influenza NS1 Protein Function; AID 2326, 2010; Potency, µM (titrated, usually from 46.1 µM), for the others: top-dose activity, positive = more growth; hit rate 0.4% among 270,000; calls by dose curve; also: potency is read from the fitted curve at half-maximal effect; actives are rising curves; nearly all actives have a fitted effect of over 50% in size
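OD600 was taken as the measure of yeast growth restored by compound in an NS1-expressing S. cerevisiae strain. Cells had been washed out of glucose medium and diluted 1:100 into galactose -URA medium, pH 6.0.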
Shiga inhibitor – A qHTS for Small Molecule Inhibitors of Shiga Toxin; hit rate 9.2% among 290,000; inhibition, % at 38.7 µM; Vero cells, Shiga toxin protein synthesis inhibition reporter; AID 2315, 2010; in the data active = inhibition mostly above about 28%, no sharp cut-off; inactive = mostly below about 43%; also: 0% is about no effect
Sm TGR inh – qHTS Assay for the Inhibitors of Schistosoma Mansoni Peroxiredoxins | hit rate 3% among 360,000 | Potency, µM (series often up to 114 µM), inactives show top-dose activity change, negative = inhibition, hits mostly inhibitors | Schistosoma mansoni thioredoxin glutathione reductase (TGR), Q962Y6 | purified TGR, DTNB reduction, TNB absorbance 405 nm; also: potency is read from the fitted curve at half-maximal effect; % is scaled to controls: 0 for no effect and ±100 for the full control effect; nearly all actives have a fitted effect of over 60% in size
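TGR 20 nM + NADPH 100 uM (dispensed conc.), cpd preinc 15 min RT; start with NADPH (500 uM addition) then DTNB (15 mM addition). Kinetic TNB absorbance, 405 nm filter. Four-parameter Hill fit across titration.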
Cycloheximide cs – Cycloheximide Counterscreen for Small Molecule Inhibitors of Shiga Toxin. max response, %. hit rate 12% among 300,000. AID 2314, 2010. cell reporter, cycloheximide protein synthesis inhibition counterscreen; in the data active = max response mostly above about 13%, no sharp cut-off; inactive = mostly below about 14%; also: read at 38.3 µM for the half of the compounds with a filed dose; 0% is about no effect
Pf growth 48h – Primary qHTS for delayed death inhibitors of the malarial parasite plastid, 48 hour incubation. AID 504832, 2011. Potency, µM (highest dose often 28.7 µM), inactives show at the top dose activity change, negative = inhibition, actives largely listed as inhibitors. P. falciparum luciferase growth in erythrocytes, 48 h. hit rate 5.9% among 310,000; also: potency is read from the fitted curve at half-maximal effect; % is scaled to controls: 0 for no effect and ±100 for the full control effect
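A one-generation exposure of luciferase-tagged malaria parasites in RPMI 1640/Albumax erythrocyte culture, 37 C and 5% CO2. Inhibition is inferred from decreased luminescence after adding detection reagent.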
Pf growth 96h – Primary qHTS for delayed death inhibitors of the malarial parasite plastid, 96 hour incubation | P. falciparum luciferase reporter growth, 96 h | Potency, µM (top dose mostly 28.7 µM), without a hit: top-dose activity change, negative = inhibition, most hits filed as inhibitors | hit rate 6.9% among 320,000; also: potency is read from the fitted curve at half-maximal effect; % is scaled to controls: 0 for no effect and ±100 for the full control effect
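Two parasite generations (96 h, 37 C, 5% CO2) of compound exposure in infected erythrocytes (0.05% parasitemia, 2% hematocrit). Luciferase-reporter P. falciparum; decreased luminescence indicates inhibited growth, aimed at apicoplast-acting delayed death.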
The depositor's hits bear a star; [ ] = another dose, or the depositor's remark. Unless noted, calls follow the shape of the dose curve; as a rule, active = well fitted curve in the direction sought with a large enough effect; inconclusive = small, poorly fitted or top-dose-only effect, or another doubt; inactive = no such curve, though single readings can be large; an effect the other way counts as inactive or inconclusive.

What do the screens show for `CCOC(=O)CSc1nnc2n(-c3ccccc3)c(=O)c3c4c(sc3n12)CC(C(C)(C)C)CC4` (configuration not stated)?
Sm TGR inh: -1.0%

What do the screens show for `Cn1c(N=Nc2ccc(N3CCOCC3)cc2)[n+](C)c2ccccc21`?
NS1 inh: -1.3%; Shiga inhibitor: 94.2*; Cycloheximide cs: 47.8*; Pf growth 48h: -4.5%; Pf growth 96h: 5.3%

What do the screens show for `Cc1c([N+](=O)[O-])c2ccc(O)cc2n1-c1ccccc1`?
NS1 inh: 2.7%; Shiga inhibitor: 2.0; Sm TGR inh: -14.0%; Cycloheximide cs: -2.8; Pf growth 48h: -5.3%; Pf growth 96h: inconclusive

What do the screens show for `COc1ccc(C(=O)Cc2ccc(OC)c(OC)c2)c(OC)c1`?
NS1 inh: -8.8%; Shiga inhibitor: 70.8; Sm TGR inh: -10.9%; Cycloheximide cs: 12.0*; Pf growth 48h: -5.5%

What do the screens show for `CCOC(=O)c1cc(NC(=O)c2cccs2)ccc1N1CCOCC1`?
NS1 inh: -0.9%; Shiga inhibitor: -3.7; Sm TGR inh: 0.8%; Cycloheximide cs: 10.5; Pf growth 48h: -19.3%; Pf growth 96h: 21.2%

How did CCCc1cc(=O)n2[nH]c(-c3cccc(Br)c3)cc2n1 do in these assays?
NS1 inh: -1.7%; Shiga inhibitor: 64.1*; Sm TGR inh: 0.3%; Cycloheximide cs: 36.1*; Pf growth 48h: 71.7%; Pf growth 96h: -0.3%

What do the screens show for `COc1ccccc1NS(=O)(=O)c1ccc2c(c1)NC(=O)C(C)S2` (configuration not stated)?
NS1 inh: 12.0%; Shiga inhibitor: 14.0; Sm TGR inh: -16.9%; Cycloheximide cs: 23.1*; Pf growth 48h: inconclusive; Pf growth 96h: 78.0%

What do the screens show for `CCOC(=O)c1ccc(NC(=S)NCc2ccccc2)cc1`?
NS1 inh: -13.4%; Shiga inhibitor: 21.0; Sm TGR inh: inconclusive; Cycloheximide cs: 11.6*; Pf growth 48h: 34.5%; Pf growth 96h: -18.1%

Results for Nc1nc(SCc2ccc(F)cc2)n[nH]1 ?
NS1 inh: 6.2%; Sm TGR inh: -19.2%; Cycloheximide cs: 9.3; Pf growth 48h: -0.4%; Pf growth 96h: 7.9%

How did O=[N+]([O-])/C(Cl)=C1\NCCN1Cc1ccc(Cl)nc1 do in these assays?
NS1 inh: 4.4%; Shiga inhibitor: 7.6; Sm TGR inh: 0.0%; Cycloheximide cs: 1.7; Pf growth 48h: 32.2%; Pf growth 96h: 40.2%

Results for O=C1CCCN1CCCNc1nc2c(S(=O)(=O)c3ccccc3)nnn2c2ccc(Cl)cc12 ?
NS1 inh: 16.8%; Shiga inhibitor: -6.1; Sm TGR inh: 2.5%; Cycloheximide cs: 10.0; Pf growth 48h: inconclusive; Pf growth 96h: 32.2%

Results for Cc1ccc(NC(=O)CSc2nnc([C@@H](N)Cc3c[nH]c4ccccc34)o2)c(C)c1 ?
NS1 inh: 29.0%; Shiga inhibitor: 55.8; Sm TGR inh: 2.9%; Cycloheximide cs: -7.0; Pf growth 48h: inconclusive; Pf growth 96h: 9.28µM*

How did CCN1CCN(c2ccc(S(=O)(=O)N3CCOCC3)cc2NC(=O)COc2ccc(F)cc2Cl)CC1 do in these assays?
NS1 inh: 7.5%; Shiga inhibitor: -3.7; Sm TGR inh: -9.1%; Cycloheximide cs: -1.2; Pf growth 48h: inconclusive; Pf growth 96h: 4.65µM*

How did Oc1ccc(Cl)cc1C1=NNC(c2cccs2)C1 (configuration not stated) do in these assays?
NS1 inh: -71.0%; Shiga inhibitor: 141.5*; Sm TGR inh: 17.8µM*; Cycloheximide cs: 42.8*; Pf growth 48h: 3.29µM*; Pf growth 96h: 11.7µM*

How did CCc1c(C(C)S(=O)(=O)c2ccc(C)cc2)[nH]c(=O)n1-c1ccc(OC(F)(F)F)cc1 (configuration not stated) do in these assays?
NS1 inh: 17.8%; Shiga inhibitor: 22.7; Sm TGR inh: 5.62µM*; Cycloheximide cs: 14.8; Pf growth 96h: inconclusive

What do the screens show for `CCOc1ccc(NC(=O)c2cc(S(=O)(=O)NC3CCCC3)ccc2F)cc1`?
Sm TGR inh: 5.8%

How did CCc1ccc(N(C(=O)c2snc(C(N)=O)c2N)C(C(=O)NCCC(C)C)c2c[nH]c3ccccc23)cc1 (configuration not stated) do in these assays?
NS1 inh: 24.3%; Shiga inhibitor: -8.2; Sm TGR inh: 18.5%; Cycloheximide cs: -1.2; Pf growth 48h: inconclusive; Pf growth 96h: 296.0%

Results for O=C(Cc1ccccc1F)Nc1ccc(S(=O)(=O)N2CCCCC2)cc1 ?
NS1 inh: 0.3%; Shiga inhibitor: -21.1; Sm TGR inh: 0.8%; Cycloheximide cs: 17.8; Pf growth 48h: -13.3%; Pf growth 96h: inconclusive

What do the screens show for `COc1ccc(C)cc1NC(=O)C(NCC(O)c1ccccc1)c1ccccc1` (configuration not stated)?
NS1 inh: 2.0%; Shiga inhibitor: -6.1; Sm TGR inh: 0.0%; Cycloheximide cs: 5.1; Pf growth 48h: inconclusive; Pf growth 96h: 10.4µM*

How did Cc1ccc(NC(=S)N2CCCC2)cc1C do in these assays?
NS1 inh: -0.2%; Shiga inhibitor: 32.9; Sm TGR inh: -1.1%; Cycloheximide cs: 25.0*; Pf growth 48h: 48.9%; Pf growth 96h: 8.1%

How did NC(=O)c1ccc(NC(=O)COC(=O)CC(NC(=O)c2ccccc2Cl)c2ccccc2)cc1 (configuration not stated) do in these assays?
NS1 inh: 6.6%; Shiga inhibitor: -2.1; Sm TGR inh: -2.1%; Cycloheximide cs: -1.8; Pf growth 48h: -2.5%; Pf growth 96h: 13.6%

How did CSc1cccc(NC(=O)N2CCCC(CNS(=O)(=O)Cc3ccccc3)C2)c1 (configuration not stated) do in these assays?
NS1 inh: -3.5%; Shiga inhibitor: -11.5; Sm TGR inh: 0.2%; Cycloheximide cs: -1.2; Pf growth 48h: -4.7%; Pf growth 96h: 9.28µM*

Results for O=C(NCC(=O)N(Cc1ccccc1)C(C(=O)NC1CCCC1)c1cccnc1)c1ccco1 (configuration not stated) ?
NS1 inh: -2.1%; Shiga inhibitor: -4.7; Sm TGR inh: 0.3%; Cycloheximide cs: -3.8; Pf growth 48h: 0.7%; Pf growth 96h: 16.5µM*

Results for Cc1ccc(C(=O)Nc2cccnc2)cc1S(=O)(=O)N1CCCC1 ?
NS1 inh: 5.1%; Shiga inhibitor: 30.7; Sm TGR inh: -0.5%; Cycloheximide cs: 19.5*; Pf growth 48h: inconclusive; Pf growth 96h: inconclusive

Results for CCC1(C)CC(CCN(Cc2ccco2)C(C)=O)(c2ccccc2)CCO1 (configuration not stated) ?
NS1 inh: 0.1%; Shiga inhibitor: 9.2; Cycloheximide cs: -0.6; Pf growth 48h: inconclusive; Pf growth 96h: 4.15µM*
